Here are results for 31 compounds from ChEMBL document CHEMBL4513216, “Probing the Open Global Health Chemical Diversity Library for Multistage-Active Starting Points for Next-Generation Antimalarials” (ACS Infect Dis, 2020).

SMILES strings stand for the structures. Out of some 69,000 compounds screened, about 8,600 (12%) showed an effect of 50% or more. The entries come from a sample that favours strong results as a whole.

The test system of this test is Plasmodium berghei. Description: Screen against P. berghei liver stage (PbLuc), transformed with Luciferase, at 10uM. The conditions noted are these: tested at 10 uM. It counts as functional, HepG2.
Consider `N#Cc1ccccc1N1CCCN(C(=O)CCc2ccco2)CC1`, for which the INHIBITION is given as -2.53%.

Turning to `O=C(Nc1cnc2n1CCCC2)C1CCCN1C1CCNCC1` (stereo unspecified), the INHIBITION turned out to be 15.7%. Take `COc1ccccc1CC1CCCN(CC(=O)NC2CC2)C1` (stereo unspecified): the INHIBITION amounted to -25.9%.

Regarding `CCc1nc(C2CCCN2CC(=O)Nc2nnc(C)s2)no1` (stereo unspecified), the INHIBITION amounted to -11.9%. Turning to `Fc1cccc(O[C@@H]2C[C@H]3CN(Cc4ccccn4)CCN3C2)c1`, the INHIBITION came out at 85.4%. Regarding `COc1cccc(C2CCN2C(=O)c2cnccn2)c1` (stereo unspecified), the INHIBITION is on record as -3.81%. `CN(CC1Cc2ccccc2CN1C)C(=O)CSc1nccn1C` (stereo unspecified): the INHIBITION turned out to be 40.9%. As to `Cc1cc(F)cc(NC(=O)N(C)CC(C)(CO)CO)c1`, the INHIBITION was -31.38%. As to `COc1ccc(CNC(Cc2cccs2)c2nc(C)c(C)s2)cc1OC` (stereo unspecified), the INHIBITION is reported as 30.4%. `Cc1cc2cc(CNC3CCN(CC(=O)N(C)C)CC3)oc2cc1C`: the INHIBITION is given as 53.9%. `c1cnc(N2CC3(CCN(Cc4cccnc4)C3)C2)nc1`: the INHIBITION is 13.7%. Take `O=C(c1cncc(NCC2COc3ccccc3C2)n1)N1CCCC1` (stereo unspecified): the INHIBITION is recorded as 33.7%. The figure for `CCCNc1ncc(CN2CCOC(Cc3cccc(F)c3)C2)cn1` (stereo unspecified) is -45%; for `Cc1sc2c(C3CCCNC3)nc(Nc3cccc(F)c3)n2c1C` (stereo unspecified) it is 36.5%; for `CCn1ncc(-c2cc(C(F)F)n3nc(CCC(=O)O)nc3n2)c1C` it is 20.4%. Regarding `Cn1nc(COc2cccnc2)c2c1CCN(c1ncccn1)C2`, the INHIBITION came out at 53%. The figure for `CCCC(=O)N(C)Cc1nc(N2CCCC2)ncc1-c1ccncc1` is 14.855%; for `Cc1cc(O)nc(C2CN(CCC(F)(F)F)CCO2)n1` (stereo unspecified) it is -6.92%; for `CS(=O)(=O)N1CCc2sc(C(=O)NCc3ccncc3)cc21` it is 41.1%. Under `CCSCCC(=O)NCCn1nc2ccccn2c1=O` stands 37.7%; under `CN(Cc1ccccn1)C(CO)c1cccc(Br)c1` (stereo unspecified), 88%; under `COc1nn(C)cc1C(=O)N1CCC(C)CC1`, 49.9%.

Take `O=C(CC1CC1)N1CCC2(COCc3cnc(-c4ccccc4)nc32)C1` (stereo unspecified): the INHIBITION is reported as -21.1%. The figure for `CO[C@@H]1CCC[C@@H](N(C)C(=O)c2cc(F)ccc2F)[C@H]1O` is -10.4%; for `CN(C(=O)c1cc(F)ccc1F)[C@@H]1CC[C@@H](O)[C@@H]1O` it is 2.55%; for `CN(C)S(=O)(=O)c1csc(C(=O)N2CCC(C(N)=O)CC2)c1` it is 60.1%. The figure for `COCC(O)CNC(=O)Nc1c(F)cc(F)cc1-c1ccccc1` (stereo unspecified) is 1.19%. As for `CN1CCN(CCCNC(=O)c2nc3ccccc3c(=O)[nH]2)CC1`, the INHIBITION was 24.2%.

`Cc1nc2n(n1)CC(NCc1nc(-c3ccccn3)no1)CC2` (stereo unspecified): the INHIBITION was 0%. Under `CCCOc1cccc(OCc2ccon2)c1` stands 91.3%; under `COc1cccc(CC(=O)NCCc2nnc3n2CCCCC3)c1`, -11.3%.
